Assay results as given in PubChem BioAssay (NCATS).
Values joined by “and” are separate entries in the source; they are usually repeats but may differ in a detail not shown here. Equal entries are not always repeated. Inconclusive results are not listed. Active and inactive are the calls of the source. Calls follow the shape of the dose curve; as a rule, active = well fitted cell-killing curve with a large enough effect; inconclusive = small, poorly fitted or top-dose-only effect; inactive = flat fitted curve, though single readings scatter.

assay: Cellular viability qHTS for adrenocortical cancer (ACC) cell line SW-13 (AID 1963989); details: SW-13 ACC cells viability, CellTiter-Glo, 48 h; activity (max response): stronger effect = lower value; also: nearly all actives have a fitted effect of over 65% in size;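 as to activity (max response): cells grown in serum-free medium with ITS supplement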
Description: PI: Naris Nilubol, MD Surgical Oncology Program, National Cancer Institute (NCI) National Institute of Health (NIH), Bethesda, Maryland Adrenocortical cancer (ACC) is a rare malignancy with poor survival outcomes and few treatment options. Currently, mitotane is the only FDA-approved therapy for ACC. Although adjuvant radiation therapy is rarely utilized, it has the potential to improve survival in select cases. Through a quantitative high-throughput drug screen (qHTS), we identified auranofin (AF), a thioredoxin reductase (TXNRD) inhibitor, as a promising candidate drug. This study aims to evaluate whether AF can enhance the efficacy of radiation therapy in the treatment of ACC. Two human ACC cell lines, SW-13 and NCI-H295R, were screened using the National Center for Advancing Translational Sciences (NCATS) Pharmaceutical Collection (NPC) and the Mechanism Interrogation PlatE (MIPE) library (~4,991 compounds). CellTiter-Glo (Cat # G7570, Promega, Madison, WI) was utilized to measure cell viability. Described herein are the results of the corresponding viability assay.
PROTOCOL TABLE (as described by Inglese J, Shamu CE and Guy RK. 2007) SEQUENCE No. (e.g., 1, 2, 3, etc.); […] (e.g., Cells, Incubation, Reagent, etc.); VALUE; DESCRIPTION. 1; Cells; 5 uL; white, solid-bottom, 1536-well tissue-culture treated plates. 2; Time; overnight culture at 37C with 5% CO2. 3; Compounds and control; 23 nL; Kalypsis pin tool (Wako USA) equipped with a 1536-well pin head to transfer to the assay plates. 4; Time; 48 hours; 37C with 5% CO2. 5; Reagent; 4 uL; CellTiter-Glo luminescent substrate mix. 6; Time; 20 min at room temperature. 7; Detection; Luminescence; ViewLux plate reader NOTES (numbers refer to Sequence numbers above) 1. SW13 cells were harvested from a T175 flask and resuspended in ITS-supplemented DMEM serum-free medium at a concentration of 300 000 cells/mL. Then 5 uL of resuspended cells were dispensed into each well of white, solid-bottom, 1536-well tissue-culture-treated plates using a multidrop combi dispenser. The plates were covered with stainless steel gasket lids. 2-3. The plates were cultured overnight at 37C with 5% CO2. Twenty-three nL of compounds (eight selected concentrations from the NPC / MIPE) or positive control (10 mM stock of bortezomib) in DMSO was transferred to each well of the assay plate using a pin tool (Kalypsys, San Diego, CA, USA). The final concentration of the compounds in the 5 uL assay volume ranged from 0.5 nM to 46 uM. 4-6. After 48 hours of incubation at 37C and 5% CO2, 4 uL of CellTilter-Glo luminescent substrate mix (Promega, Madison, WI, USA) was added to each well. Then the plates were incubated for 20 minutes at room temperature. 7. After incubation, luminescence was measured using a ViewLux plate reader (PerkinElmer, Waltham, MA, USA) with a clear filter was used to measure the number of metabolically competent cells. To determine compound activity in the qHTS assay, the titration-response data for each sample was plotted and modeled by a four-parameter logistic fit yielding IC50 and efficacy (maximal response) values. […] REFERENCES: Inglese J, Shamu CE and Guy RK, Reporting data from high throughput screening of small molecule libraries, Nature Chemical Biology, 2007, 3(8): 438-441. doi.org/10.1038/nchembio0807-438.
% is scaled to controls: 0 for no effect and ±100 for the full control effect; potency is read from the fitted curve at half-maximal effect.

SMILES | activity (max response) | Potency
CCOC(C(=O)OCCN(C)C)(c1ccccc1)c1ccccc1 | -0.322% (inactive) | 
CCOC(=O)Nc1ccc(NCc2ccc(F)cc2)cc1N | -1.78% (inactive) | 
NC(=O)OCCCc1ccccc1 | 11.5% (inactive) | 
COc1ccc2c3c1O[C@H]1[C@H](O)CC[C@H]4[C@@H](C2)N(C)CC[C@@]341 | -5.89% (inactive) | 
Oc1ccc2c3c1O[C@H]1[C@@H](O)C=C[C@H]4[C@@H](C2)NCC[C@@]341 | -14.8% (inactive) | 
Cc1cccc(C)c1NC1=NCCCS1 | -0.0852% (inactive) | 
CCS(=O)(=O)C(C)(C)S(=O)(=O)CC | -10.9% (inactive) | 
Clc1cccc(SC2CCNCC2)n1 | 3.75% (inactive) | 
C/C=C(/C)C(=O)O[C@H]1C(C)=C2[C@H]([C@@H]1OC(=O)CCCCCCC)[C@@](C)(OC(C)=O)C[C@H](OC(=O)CCC)[C@@]1(O)[C@H]2OC(=O)[C@@]1(C)O |  | 0.0447 µM (active)
C[C@]12CC[C@H]3[C@@H](CCC4=CC(=O)CC[C@@H]43)[C@@H]1CC[C@@H]2OC(=O)CCC1CCCCC1 | -4.2% (inactive) | 
Nc1c(Cl)c(Cl)c(Cl)c(Cl)c1Cl | -9.89% (inactive) | 
CN(C)CCc1c[nH]c2cccc(O)c12 | 3.4% (inactive) | 
C[C@@H]1CC[C@H]2[C@@H](C)C(=O)O[C@@H]3O[C@@]4(C)CC[C@@H]1[C@]32OO4 | -4.33% (inactive) and -19.2% (inactive) | 
C[C@]12CC[C@H]3[C@@H](CC=C4C[C@@H](O)CC[C@@]43C)[C@@H]1CC[C@@H]2O | 5.93% (inactive) | 
O=C(N/N=C/c1ccc([N+](=O)[O-])o1)c1cc([N+](=O)[O-])cc([N+](=O)[O-])c1O | -8.68% (inactive) | 
N[C@@H](Cc1ccc(Oc2cc(I)c(O)c(I)c2)c(I)c1)C(=O)O | 2.16% (inactive) | 
Cc1cccc(C)c1NC(=O)CN1CCCC1=O | -5.06% (inactive) and 4.95% (inactive) | 
C[C@H]1[C@@H]2Cc3ccc(O)cc3[C@@]1(C)CCN2C | -10.9% (inactive) | 
C[N+]1(CCF)[C@@H]2CC[C@H]1CC(OC(=O)C(O)(c1ccccc1)c1ccccc1)C2 (stereo not given in full) | 9.46% (inactive) | 
C=CC(=O)NCNC(=O)C=C | -0.888% (inactive) | 

SMILES | activity (max response) | Potency
c1cc2c(c(N3CCNCC3)c1)OCCO2 | -0.802% (inactive) | 
OC(O)C(Cl)(Cl)Cl | 12.7% (inactive) | 
Cn1c(COP(=O)(NCCBr)NCCBr)cnc1[N+](=O)[O-] | -13.5% (inactive) | 
C[C@]12CC[C@@H]3c4ccc(OC(=O)N(CCCl)CCCl)cc4CC[C@H]3[C@@H]1CC[C@@H]2OP(=O)(O)O | -13.4% (inactive) | 
CCOC(=O)c1c(C(C#N)=CN)c2ccc(Cl)c(Cl)c2n1C | -1.19% (inactive) | 
Cc1cc(O)ccc1Cl | 10.8% (inactive) | 
O=c1[nH]oc2c1CCNC2 | 5.4% (inactive) | 
C#CC(O)(C=CCl)CC (stereo not given) | 7.7% (inactive) | 
NC(=O)CN1CCCC1=O | 11.9% (inactive) | 
O=C(Nc1ccccc1-c1ccc(Cl)cc1)c1cccnc1Cl | -12.7% (inactive) | 
C=C1CC[C@@]2(O)[C@H]3Cc4ccc(O)c5c4[C@@]2(CCN3CC2CC2)[C@H]1O5 | 2.67% (inactive) | 
CCCCOC(=O)c1ccccc1C(=O)OCc1ccccc1 | 0.138% (inactive) | 
Nc1ccc([As](=O)(O)O)cc1 | 13.3% (inactive) | 
CC(=O)[C@H]1CC[C@H]2[C@@H]3CC[C@H]4C[C@H](O)CC[C@]4(C)[C@H]3C(=O)C[C@]12C | 0.908% (inactive) | 
N=c1c2c(-c3ccccc3)c(-c3ccccc3)n(Cc3ccccc3)c2ncn1C1CCC(O)CC1 (stereo not given) |  | 17.8 µM (active)
O=P1(N(CCCl)CCCl)NCCCO1 (stereo not given) | 0.4% (inactive) and 11% (inactive) | 
CC(C)N(CCC(C(N)=O)(c1ccccc1)c1ccccn1)C(C)C (stereo not given) | 4.36% (inactive) | 
CCN(CC)C(C)C(=O)c1ccccc1 (stereo not given) | 11.1% (inactive) | 
NCC(O)c1ccc(O)cc1 (stereo not given) | 9.24% (inactive) | 
CN1C(=O)CN=C(c2ccccc2)c2cc([N+](=O)[O-])ccc21 | 6.26% (inactive) | 
